Shown is part of a subset that was picked to be rich in hits.
Cruzain inh Det = qHTS Assay for Promiscuous and Specific Inhibitors of Cruzain (with detergent); Potency, µM, inactives show max response, negative = inhibition, most hits filed as inhibitors; hit rate 0.43% among 200,000; Cruzipain (Trypanosoma cruzi), P25779; purified cruzain, Z-FR-AMC fluorescence, 0.01% Triton;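 also: plate controls were neutral wells for no effect and buffer without enzyme for full effect; nearly all actives have a fitted effect of over 40% in size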
Target sequence (P25779 123-467 limits assumed): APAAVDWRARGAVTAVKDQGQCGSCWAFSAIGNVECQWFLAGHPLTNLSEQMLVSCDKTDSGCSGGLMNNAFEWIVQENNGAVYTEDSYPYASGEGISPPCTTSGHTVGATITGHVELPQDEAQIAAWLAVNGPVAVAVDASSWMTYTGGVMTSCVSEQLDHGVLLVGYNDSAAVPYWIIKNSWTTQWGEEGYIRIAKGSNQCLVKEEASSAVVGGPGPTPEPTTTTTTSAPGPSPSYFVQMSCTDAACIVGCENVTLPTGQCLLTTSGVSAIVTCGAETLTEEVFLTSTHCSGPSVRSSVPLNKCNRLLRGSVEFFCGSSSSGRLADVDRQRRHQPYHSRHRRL
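Cysteine protease activity tested under reducing, mildly acidic conditions (100 mM sodium acetate pH 5.5, 5 mM DTT) plus 0.01% Triton X-100. Cruzain 1.5 nM; substrate Z-FR-AMC 2 uM; 15 min compound preincubation at room temperature.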
NS1 inh = qHTS Assay for Inhibitors of Influenza NS1 Protein Function | Potency, µM (top dose mostly 46.1 µM), for inactives: top-dose activity, positive = more growth | hit rate 0.4% among 270,000 | AID 2326, 2010; calls by dose curve; also: actives are rising curves; nearly all actives have a fitted effect of over 50% in size
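A cell-based growth assay was used: compounds that relieve NS1-induced slow growth of budding yeast raise OD600. Assay medium was yeast nitrogen base with ammonium sulphate and -URA supplement, pH 6.0, with 2% galactose.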
Cruzain inh noDet = qHTS Assay for Promiscuous and Specific Inhibitors of Cruzain (without detergent); hit rate 2.3% among 200,000; purified cruzain, Z-FR-AMC fluorescence, no detergent; Potency, µM, without a hit: max response, negative = inhibition, usual class: inhibitors; Cruzipain (Trypanosoma cruzi), P25779; AID 1476, 2009;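 also: plate controls were enzyme without inhibitor for no effect and buffer without enzyme for full effect; nearly all actives have a fitted effect of over 40% in size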
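Detergent-free condition (0.00005% Triton X-100) in acetate buffer pH 5.5 with DTT. 1.5 nM enzyme and compound were pre-mixed 15 min, then 2 uM Z-FR-AMC substrate added; reaction progress from fluorescence change between first and third reads (60 s).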
* = called active by the depositor. Unless noted, calls follow the shape of the dose curve; as a rule, active = well fitted curve in the direction sought with a large enough effect; inconclusive = small, poorly fitted or top-dose-only effect, or another doubt; inactive = no such curve, though single readings can be large; an effect the other way counts as inactive or inconclusive. Potency is read from the fitted curve at half-maximal effect.

How did COc1ccc(-c2nnc(SCC(=O)NC3CCCC3)nc2-c2ccc(OC)c(OC)c2)cc1OC do in these assays?
Cruzain inh Det: 1%; Cruzain inh noDet: 3%

What do the screens show for `COc1ccc(C(c2c(C)[nH]n(C(N)=S)c2=O)C(C#N)C#N)cc1` (stereo not given)?
Cruzain inh Det: 2%; NS1 inh: 14%; Cruzain inh noDet: -17%

Results for CCOC(=O)c1c(C)c(-c2ccccc2)n(CC(=O)NCCc2cccc(C)c2)c1C ?
Cruzain inh Det: 0%; Cruzain inh noDet: 3%

How did N#C/C(C(=O)NCc1ccccc1)=C1/N=C(NC(=O)c2cccs2)c2ccccc21 do in these assays?
Cruzain inh Det: -4%; NS1 inh: 2%; Cruzain inh noDet: 25µM*

Results for Cc1ccc(N=C2NC(=O)/C(=C\c3cccs3)S2)cc1C ?
Cruzain inh Det: -4%; NS1 inh: -5%; Cruzain inh noDet: 25µM*

What do the screens show for `CCC1=C2CC[C@H]3C(=O)N(c4ccccc4)C(=O)[C@H]3[C@H]2[C@@]2(C)C(=O)N(Cc3ccccc3)C(=O)N2C1=O`?
Cruzain inh Det: -4%; Cruzain inh noDet: 2%

How did c1ccoc1 do in these assays?
Cruzain inh Det: -1%; Cruzain inh noDet: -5%

What do the screens show for `CCN(CC)c1ccc(C(=O)N2CCC(c3c[nH]c4ccccc34)(c3c[nH]c4ccccc34)CC2)cc1`?
Cruzain inh Det: -2%; Cruzain inh noDet: 10µM*

Results for Cc1nc2cnc(N3CCNCC3)nc2n(C2CC2)c1=O ?
Cruzain inh Det: -13%; Cruzain inh noDet: -9%

What do the screens show for `CN(CCO)Cc1ncccc1O`?
Cruzain inh Det: -3%; NS1 inh: -4%; Cruzain inh noDet: 4%

What do the screens show for `O=C(Nc1nccs1)c1cc2c(s1)-c1ccccc1OC2`?
Cruzain inh Det: -7%; NS1 inh: -58%; Cruzain inh noDet: inconclusive

What do the screens show for `O=C(O)C(O)(c1ccc(-c2ccccc2)cc1)c1ccc(-c2ccccc2)cc1`?
Cruzain inh Det: -11%; NS1 inh: 6%; Cruzain inh noDet: 11%

Results for COc1cccc(CNC(=O)N2CCc3c(sc4c3CCCC4)C2c2ccc(F)cc2)c1 (stereo not given) ?
Cruzain inh Det: -2%; Cruzain inh noDet: 6.3µM*

What do the screens show for `Cc1cc(Br)ccc1NC(=O)c1ccc(NS(=O)(=O)c2c(C)noc2C)cc1`?
Cruzain inh Det: 1%; Cruzain inh noDet: -8%

How did Nc1c(-c2nc(-c3ccc4c(c3)OCO4)cs2)c2ccccn2c1C(=O)c1ccc(Cl)cc1 do in these assays?
Cruzain inh Det: 0%; Cruzain inh noDet: inconclusive

What do the screens show for `CCC(C(=O)NC1CCCC1)n1c(SCc2cccc(C)c2)nc2ccncc21` (stereo not given)?
Cruzain inh Det: -15%; NS1 inh: -30%; Cruzain inh noDet: 1%

What do the screens show for `c1coc(-c2nc3ccccc3nc2-c2ccco2)c1`?
Cruzain inh Det: 14µM*; NS1 inh: -6%; Cruzain inh noDet: 13µM*

What do the screens show for `CCOc1ccc(CCNC(=O)CCc2c(C)nc3c(c(C)nn3-c3ccccc3)c2C)cc1OCC`?
Cruzain inh Det: 3%; Cruzain inh noDet: inconclusive

What do the screens show for `CC(C)CCNC(=O)c1cc(-c2ccc(Br)s2)nc2ccccc12`?
Cruzain inh Det: -2%; Cruzain inh noDet: 3.2µM*

What do the screens show for `Cc1ccc(C)c(NC(=O)CSc2nnc(-c3ccccc3)o2)c1`?
Cruzain inh Det: 0%; NS1 inh: -19%; Cruzain inh noDet: -4%

What do the screens show for `Cc1ccc2c(c1)c1c3n2CCN(C(=O)c2cccc(C(F)(F)F)c2)C3CCC1` (stereo not given)?
Cruzain inh Det: -5%; Cruzain inh noDet: 0.63µM*

What do the screens show for `O=C(O)NCc1ccccc1` (tested in a mixture with another compound)?
Cruzain inh Det: 1%; NS1 inh: -5%; Cruzain inh noDet: -10%

Results for CSCC[C@H](C=O)NC(=O)[C@H](CC(C)C)NC(=O)[C@H](CC(C)C)NC(C)=O ?
Cruzain inh Det: 0.0028µM*; Cruzain inh noDet: 0.0025µM*

How did O=C(O)Cn1nc(N2CCN(c3ccccc3)CC2)ccc1=O do in these assays?
Cruzain inh Det: -3%; Cruzain inh noDet: -7%

How did CC[C@@H]1C(c2ccccc2)=NN(c2ccc(Br)cc2)[C@H]1C(=O)N1CCOC1=O do in these assays?
Cruzain inh Det: -1%; Cruzain inh noDet: 25µM*

What do the screens show for `Cc1ccc(NS(=O)(=O)c2cc(-c3cnc(C4CC4)o3)ccc2C)cc1Cl`?
Cruzain inh Det: -1%; Cruzain inh noDet: -30%

Results for CS(=O)(=O)N(CC(=O)N/N=C/c1cc([N+](=O)[O-])ccc1Cl)c1ccccc1 ?
Cruzain inh Det: -7%; NS1 inh: -1%; Cruzain inh noDet: -17%

Results for N#Cc1c(NC(=O)CSc2nc(-c3ccccc3)cc(C(F)(F)F)n2)sc2c1CCC2 ?
Cruzain inh Det: -9%; NS1 inh: -1%; Cruzain inh noDet: inconclusive

How did O=C(Cn1nnc(-c2ccc(Cl)cc2)n1)NCCC1=CCCCC1 do in these assays?
Cruzain inh Det: 10%; NS1 inh: -2%; Cruzain inh noDet: 20µM*

What do the screens show for `Cc1ccc(C(=O)CN2/C(=C(\O)c3ccccc3)C(=O)c3ccccc3S2(=O)=O)c(C)c1`?
Cruzain inh Det: 0%; NS1 inh: -23%; Cruzain inh noDet: 25µM*

What do the screens show for `CC1(C)OC2CC3C4CC(F)C5=CC(=O)C=C[C@@]5(C)[C@@]4(F)C(O)C[C@@]3(C)[C@]2(C(=O)CO)O1` (stereo not given in full)?
Cruzain inh Det: 6%; Cruzain inh noDet: -1%

Results for Cc1noc(C)c1-c1cc(NCCN2CCOCC2)ncn1 ?
Cruzain inh Det: 0%; Cruzain inh noDet: 9%

How did Cc1ccc(CNC(=O)CN2C(=O)CC(c3ccc(C)c(C)c3)=Nc3ccccc32)cc1 do in these assays?
Cruzain inh Det: -4%; Cruzain inh noDet: -1%

How did CCn1c2ccccc2c2cc(NC(=O)CSc3nnc(-c4ccccc4)o3)ccc21 do in these assays?
Cruzain inh Det: 3%; NS1 inh: 1%; Cruzain inh noDet: 20µM*

Results for Cc1cccc(N=C2NC(=O)/C(=C/c3cccs3)S2)c1 ?
Cruzain inh Det: -6%; NS1 inh: 19%; Cruzain inh noDet: inconclusive

Results for C=CCNC(=O)c1ccc(-c2nc(-c3ccc(Cl)c(Cl)c3)cs2)cc1 ?
Cruzain inh Det: 3%; NS1 inh: 6%; Cruzain inh noDet: 20µM*

Results for O=C1OCCN1C(=O)[C@H]1[C@H](c2ccc(Cl)cc2)C(c2ccccc2)=NN1c1ccc(Br)cc1 ?
Cruzain inh Det: -3%; Cruzain inh noDet: 11µM*

Results for COc1ccc(NC(=O)CSc2nnc(C)c3ccccc23)cc1 ?
NS1 inh: -3%

How did O=C(COC(=O)/C=C/c1ccccc1[N+](=O)[O-])Nc1ccc(OC(F)F)cc1 do in these assays?
Cruzain inh Det: -1%; NS1 inh: -2%; Cruzain inh noDet: -21%

What do the screens show for `O=c1[nH]c2ccccc2nc1NCc1ccccc1`?
NS1 inh: -12%

How did O=C(Nc1ccccc1)N(Cc1c[nH]c2ccccc12)C1CCCCCC1 do in these assays?
Cruzain inh Det: -16%; Cruzain inh noDet: 21%

High-throughput results as filed in PubChem.
